The source of these data is PubChem BioAssay (Tox21).

Inconclusive results are not listed. A number with no mark means an inactive call. Calls of active or inactive are those of the source. Unless noted, calls come from the whole dose curve; as a rule, active = well fitted curve in the direction sought with a large enough effect in the repeat runs; inconclusive = weak or mixed curves; inactive = no such curve, though single readings can be large; an effect the other way counts as inactive or inconclusive.

Assay [1] is described as follows: qHTS assay to identify small molecule agonists of the vitamin D receptor (VDR) signaling pathway - cell viability counter screen (AID 743224). Note: series mostly up to about 63 µM; % is set by controls: 0 for no effect and ±100 for the full control effect; nearly all actives have a fitted effect of over 50% in size. In outline: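 Cells: VDR-bla, 2,000/well, settled 4 h. Treatment: compounds in DMSO, 16 h, 37C/5% CO2. Readout: CellTiter-Glo luminescence after 30 min RT.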
A short description of assay [2]: qHTS assay to identify small molecule antagonists of the vitamin D receptor (VDR) signaling pathway - cell viability counter screen (AID 743225). Note: % is set by controls: 0 for no effect and ±100 for the full control effect; nearly all actives have a fitted effect of over 50% in size. In outline:
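Parallel cytotoxicity test: VDR-UAS-bla HEK 293T, 3 nM (final) 1-alpha,25-dihydroxyvitamin D3 with test compound, 16 h, 37C. Endpoint is CellTiter-Glo luminescence in the same wells.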

Assay [3] can be described thus: qHTS assay to identify small molecule agonists of the NFkB signaling pathway (AID 1159509; active = well fitted curve in the direction sought with a large enough effect in the signal ratio in the repeat runs, not every such curve was filed as active; the % refers to the signal ratio; note: series mostly up to about 61 µM; % is set by controls: 0 for no effect and ±100 for the full control effect). In outline: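 Beta-lactamase reporter assay run in quantitative high-throughput format on an NF-kB-responsive ME-180 line, with 5 hr compound treatment and a FRET-based blue/green fluorescence readout.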
Assay [4] is described as follows: qHTS assay to identify small molecule agonists of the NFkB signaling pathway - cell viability counter screen (AID 1159515; calls by dose curve; note: series mostly up to about 61 µM; % is set by controls: 0 for no effect and ±100 for the full control effect; nearly all actives have a fitted effect of over 55% in size). In outline: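 Cells are seeded (2,000 NFkB-bla ME-180 per well), rested overnight, and dosed with DMSO-dissolved compounds for 5 hr at 37 C. Viability is then read by CellTiter-Glo luminescence after 30 min at room temperature.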
The nature of assay [5]: qHTS assay to identify small molecule agonists of the endoplasmic reticulum stress response signaling pathway (AID 1159516; active = well fitted activation curve with a large enough effect in the signal ratio in the repeat runs, not every such curve was filed as active; the % refers to the signal ratio; note: % is set by controls: 0 for no effect and ±100 for the full control effect). The method in brief: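 Cells are seeded at 1,500 per well and incubated overnight. Compounds in DMSO are added for 5 hr at 37 C, then beta-lactamase FRET substrate for 2 hr at room temperature, and fluorescence at 460 and 530 nm is measured.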
Assay [6] is described as follows: qHTS assay to identify small molecule agonists of the endoplasmic reticulum stress response signaling pathway - cell viability counter screen (AID 1159517; calls by dose curve;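 note: HeLa cells carrying an ER stress response element beta-lactamase reporter; series mostly up to about 61 µM; % is set by controls: 0 for no effect and ±100 for the full control effect; nearly all actives have a fitted effect of over 50% in size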). In outline:
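After overnight attachment, ESRE-bla HeLa cells were treated with Tox21 library compounds for 5 hr. CellTiter-Glo luminescence, read 30 min post-addition at room temperature, reported viability.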

For assay [7], the target named is Nuclear receptor ROR-gamma (Homo sapiens) (UniProt P51449). The experiment in a line: qHTS assay to identify small molecule antagonists of the retinoid-related orphan receptor gamma (ROR-gamma) signaling pathway (AID 1159521;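 note: CHO cells with doxycycline inducible ROR-gamma driving an RORE luciferase reporter; top concentration of the series differs between compounds; % is set by controls: 0 for no effect and ±100 for the full control effect; nearly all actives have a fitted effect of over 50% in size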). In outline:
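Decreased RORE-driven luciferase luminescence indicates antagonism. Tet-on RORγ CHO cells received compound, then 1 uM final doxycycline 2 h later; signal read after 16 h incubation.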

Assay [8] is described as follows: qHTS assay to identify small molecule agonists of the AP-1 signaling pathway - cell viability counter screen (AID 1159525; calls by dose curve; note: nearly all actives have a fitted effect of over 55% in size). The method in brief: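 Intracellular ATP by Cell Titer Glo luminescence (30 min, RT) in the same ME-180 AP-1-bla wells after the 5 h compound exposure at 37 °C. Normalised to tetra n-octyl ammonium bromide and DMSO controls.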
Assay [9] in a line: qHTS assay to identify small molecule agonists of the AP-1 signaling pathway (AID 1159526; calls by dose curve; note: % is set by controls: 0 for no effect and ±100 for the full control effect).
Assay [10] deals with Retinoic acid receptor RXR-alpha (Homo sapiens) (UniProt P19793). The experiment in a line: qHTS assay to identify small molecule agonists of the RXR signaling pathway (AID 1159527; calls by dose curve; note: nearly all actives have a fitted effect of over 35% in size; note: potency is the fitted concentration of half-maximal effect). In outline: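 16 hr incubation of compound-treated RXR-alpha-UAS-bla HEK 293T cells (2% charcoal-stripped FBS, 37 C) preceded a 2 hr room-temperature LiveBLAzer FRET substrate step and blue/green fluorescence measurement.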
Retinoic acid receptor RXR-alpha (Homo sapiens), sequence (P19793 whole entry, looked up): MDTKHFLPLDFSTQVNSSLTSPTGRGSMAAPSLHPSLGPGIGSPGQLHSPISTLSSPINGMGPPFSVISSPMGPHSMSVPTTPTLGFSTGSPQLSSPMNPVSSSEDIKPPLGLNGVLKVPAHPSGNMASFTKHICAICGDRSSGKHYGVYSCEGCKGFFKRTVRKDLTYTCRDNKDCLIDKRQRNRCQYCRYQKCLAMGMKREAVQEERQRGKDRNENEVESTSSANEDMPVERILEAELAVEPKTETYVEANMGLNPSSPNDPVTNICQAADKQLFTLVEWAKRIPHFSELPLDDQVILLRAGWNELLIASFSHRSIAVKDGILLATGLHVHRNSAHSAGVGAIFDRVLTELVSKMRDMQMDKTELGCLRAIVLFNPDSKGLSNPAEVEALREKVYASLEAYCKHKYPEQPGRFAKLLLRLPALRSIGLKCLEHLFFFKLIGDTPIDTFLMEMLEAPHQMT

A short description of assay [11]: qHTS assay to identify small molecule agonists of the RXR signaling pathway - cell viability counter screen (AID 1159529). The method in brief:
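In this parallel viability measure, GeneBLAzer RXR-alpha HEK 293T cells (2% charcoal-stripped FBS) were given a 5 hr preincubation, treated with compounds 16 hr at 37 C, and read by CellTiter-Glo luminescence.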

Assay [12] is described as follows: qHTS assay to identify small molecule antagonists of the retinoid acid receptor (RAR) signaling pathway - cell viability counter screen (AID 1159551). Note: % is set by controls: 0 for no effect and ±100 for the full control effect; nearly all actives have a fitted effect of over 35% in size. The method in brief: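 Cells (C3RL4) are plated, incubated overnight, dosed with compound in DMSO, then given retinol at 1 uM final. After 6 h at 37 C, CellTiter-Glo is added and luminescence read following 30 min at room temperature.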

Assay [13] is described as follows: qHTS assay to identify small molecule antagonists of the retinoic acid receptor (RAR) signaling pathway (AID 1159552). The method in brief: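 C3RL4 RARE-luc cells, overnight plating; retinol 1 uM final added right after compound; 6 hr 37 C; luciferase read at 30 min RT.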
A short description of assay [14]: qHTS assay to identify small molecule antagonists of the retinoid-related orphan receptor gamma (ROR-gamma) signaling pathway - cell viability counter screen (AID 1159520). In outline: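 Cytotoxicity was read from cellular ATP (CellTiter-Glo luminescence) after 16 hr at 37 C with 1 uM doxycycline induction. The inducer was added 2 hr after compound transfer to Tet-on ROR gamma CHO cells.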

The nature of assay [15]: qHTS assay to identify small molecule agonists of the retinoic acid receptor (RAR) signaling pathway (AID 1159553). Note: % is set by controls: 0 for no effect and ±100 for the full control effect. In outline: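 Seed C3RL4 reporter cells at 1,000 per well and incubate overnight at 37 C. Add compounds in DMSO, incubate 6 hr. Add luciferase reagent, wait 30 min at room temperature, read luminescence.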
Assay [16] in a line: qHTS assay to identify small molecule antagonists of the estrogen related receptor (ERR) signaling pathway - cell viability counter screen (AID 1224818). The method in brief:
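ERR cells, 2,000/well; 6 h settle at 37 C/5% CO2; compound pin transfer (DMSO); 17.5 h at 37 C; CellTiter-Fluor, 30 min, fluorescence read.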

Assay [17] is described as follows: qHTS assay to identify small molecule antagonists of the estrogen related receptor (ERR) signaling pathway (AID 1224819). The method in brief: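 qHTS in ERR cells, 2,000/well, 1536 format. Cpd (DMSO) added after 6 h settle, 18 h 37 C. One-Glo luminescence, 30 min RT.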
The nature of assay [18]: qHTS assay to identify small molecule agonists of the estrogen related receptor (ERR) signaling pathway (AID 1224820). Note: % is set by controls: 0 for no effect and ±100 for the full control effect. The method in brief: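 Following a 6 h settling period, 2,000 ERR cells per well receive DMSO-dissolved compounds by pin tool and incubate 18 h at 37 C; agonist activity is scored from One-Glo luminescence read 30 min post-addition.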
For assay [19], the system named is estrogen-related receptor alpha (ERRalpha) with PGC-1alpha coactivator, human. Briefly: qHTS assay to identify small molecule antagonists of the estrogen related receptor signaling pathway with the pleiotropic PPARgamma coactivator (PGC) (AID 1224821; calls by dose curve). The method in brief: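 Screening used NTP's PGC/ERR cells, dosed via pin tool with compound in DMSO alongside positive and negative controls. After 18 h at 37 C, One-Glo reagent sat 30 min at room temperature before luminescence detection.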

Assay [20] can be described thus: qHTS assay to identify small molecule antagonists of the estrogen related receptor signaling pathway with the pleiotropic PPARgamma coactivator (PGC) cell viability counter screen (AID 1224822). In outline: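 Multiplexed viability counter screen run in PGC/ERR cells treated with compounds for 17.5 h at 37 C; live-cell protease signal measured by CellTiter-Fluor fluorescence.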

In the case of `CCOC(=O)CC(=O)c1ccccc1`, the Potency result in assay [1], in [6] and in [10] was “inactive” in each case. The compound was called inactive in [2], in assay [3], in assay [4], in [5], in assay [7] and in assay [8]. Further, the compound was classed as inactive in assay [9], in [11], in assay [12] and in assay [13].

Consider `OCCCCC(O)CO` (stereo unspecified), for which the Potency result in [1], in assay [6] and in assay [15] was “inactive” each time. The call in assay [2], in assay [3], in assay [4], in [5], in assay [14] and in [7] was inactive. Moreover, the call in [8] and in assay [9] was inactive. In addition, the Potency in [10] was 11.6 µM (active).

In the case of `CC(=O)c1ccc2c(c1)Cc1ccccc1-2`, the Potency entry in assay [1], in assay [6] and in assay [10] was “inactive” throughout. The compound was classed as inactive in assay [2], in assay [3], in assay [4], in assay [5], in assay [14] and in [7]. The call in assay [9], in assay [11], in assay [12] and in [13] was inactive.

Take `O=C1c2cccc3c2[C@H](CCC3)CN1[C@@H]1CN2CCC1CC2`: the Potency entry in assay [1], in [6], in assay [10] and in assay [15] was “inactive” each time. Moreover, the compound was classed as inactive in [2], in assay [3], in [4], in [5], in assay [14] and in [7]. The compound was called inactive in [9], in assay [11], in assay [12] and in assay [13].

In the case of `COc1ccc(C2CNC(=O)C2)cc1OC1CCCC1` (stereo unspecified), the Potency entry in assay [1], in [6] and in [10] was “inactive” each time. Moreover, the result in [2], in assay [3], in assay [4], in [5], in assay [7] and in [8] was inactive. For the same compound, the compound was called inactive in [9], in assay [11], in assay [12], in [16], in assay [17] and in assay [18]. The result in assay [19] and in assay [20] was inactive.

Turning to `C[Si](C)=O`, the activity change, negative = cytotoxicity was 2.87% [at 5.95 µM] in [1] and -12.1% [at 6.95 µM] in [6]. Moreover, the figures for the viability change, negative = cytotoxic in [2] and in [8] were 6.84% [at 6.95 µM] and -14.5% [at 6.97 µM], respectively. In addition, the activation in assay [3] was 0.149% [at 6.95 µM]; in assay [5], -1.7% [at 6.95 µM]; in assay [9], -3.55% [at 6.97 µM]; in assay [10], 8.36% [at 6.98 µM]. Moreover, the activity, negative = cytotoxic in assay [4] is 10.4% [at 6.95 µM]. In assay [14], the activity, negative = cytotoxicity is 0.127% [at 8.39 µM]. In assay [7], the activity change, negative = inhibition was 3.36% [at 8.39 µM].

Turning to `CO[C@@H]1[C@@H](OC(N)=O)[C@@H](O)[C@H](Oc2ccc3c(O)c(NC(=O)c4ccc(O)c(CC=C(C)C)c4)c(=O)oc3c2C)OC1(C)C`, the Potency entry in assay [1], in assay [6] and in [10] was “inactive” throughout. In addition, the compound was classed as inactive in [2], in assay [3], in [4], in assay [5], in assay [14] and in assay [7]. The compound was classed as inactive in assay [9] and in assay [11].

`CCCCCOC(=O)CCC`: the Potency entry in assay [1], in [6] and in assay [10] was “inactive” in each case. Besides, the outcome in assay [2], in assay [3], in [4], in assay [5], in assay [14] and in assay [7] was inactive. The call in assay [9], in [11], in assay [12] and in assay [13] was inactive.

In the case of `CNS(=O)(=O)CCc1ccc2[nH]cc(C3CCN(C)CC3)c2c1`, the Potency entry in assay [1], in assay [6] and in assay [10] was “inactive” throughout. The compound was called inactive in assay [2], in assay [3], in [4], in assay [5], in assay [14] and in assay [7]. For the same compound, the result in assay [9], in assay [16] and in [20] was inactive.
